Shown are actives, neighbours in structure and some others; about 7.9% of the full set was active somewhere.
Lassa entry inh: qHTS for Inhibitors of binding or entry into cells for Lassa Virus. Lassa virus pseudotype entry inhibition, cell reporter. AID 540256, 2011. Potency, µM (doses to about 37.9 µM), usual class: inhibitors. 1.2% of 300,000 active; calls by dose curve; tested in HEK293 cells; note: nearly all actives have a fitted effect of over 50% in size
HCMV antiviral: qHTS Assay for inhibitors of the human cytomegalovirus (HCMV). HFF cells, HCMV-luciferase reporter, 72 h; hits give low values. activity change, negative = inhibition, % at 57.5 µM. 4.5% of 410,000 active. AID 1259415, 2018; in the data active = activity change below about -60%; inconclusive = no clear call, values can overlap the other calls; inactive = above about -39%
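Compounds were evaluated in HFFs infected with an HCMV luciferase reporter virus (MOI 1 PFU/cell). Luciferase in lysates collected 72 h post infection served as the replication measure.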
MARV entry inh: qHTS for inhibitors of binding or entry into cells for Marburg Virus. Marburg virus pseudotyped entry inhibition, cell reporter. Potency, µM (highest dose often 37.8 µM), usual class: inhibitors. 1.8% of 300,000 active. AID 540276, 2011; calls by dose curve; tested in HEK293 cells
HCV inhibitor: qHTS Assay for Inhibitors of Hepatitis C Virus (HCV) | Huh7.5.1 HCVcc-Cre infection, luciferase reporter, 44 h | AID 651820, 2012 | Potency, µM (doses to about 41.8 µM), most hits filed as inhibitors | 3.4% of 340,000 active; active = well fitted inhibition curve with a large enough effect; inconclusive = small, poorly fitted or top-dose-only effect, or another doubt; inactive = no such curve, though single readings can be large or run the other way
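Whole-lifecycle infectious HCVcc-Cre system; cells 1,000/well, compound then virus (~0.5 moi) added 4 h after plating, 44 h culture. Luciferase read 15 sec following 15 min substrate incubation, room temp.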
FMDV inh: High Throughput Screening for Foot and Mouth Disease Virus Antivirals | FMDV antiviral cell-based qHTS | Potency, µM (doses to about 57.9 µM), hits mostly inhibitors | 1.2% of 410,000 active; calls by dose curve; tested in HEK293T cells; note: read-out not given here; nearly all actives have a fitted effect of over 45% in size
Hits are given with their value; – = inactive; ? = inconclusive; · = not tested or not shown; + = active, no number; ! = repeats disagree; [ ] = dose if it differs, or a comment.

SMILES | Lassa entry inh | HCMV antiviral | MARV entry inh | HCV inhibitor | FMDV inh
CCCc1cc(=O)[nH]c(SCC(=O)c2[nH]c(C)c(C(=O)OCC)c2C)n1 | – | – | – | 11.2µM | –
Cc1nc(-c2cccc(NC(=O)c3ccco3)c2)cs1 | – | -87 | ? | – | –
O=C1NC(=O)N(Cc2ccco2)C(=O)/C1=C/C=C/c1ccco1 | ? | ? | ? | – | ?
CC(C)NC(=O)CN1CCN(Cc2nc(C(c3ccccc3)c3ccccc3)no2)CC1 | – | ? | – | – | –
CC1CCc2[nH]c3ccc(C(=O)N(C)CC(=O)Nc4ccccc4Br)cc3c2C1 (configuration not stated) | ? | – | ? | –[8.37 µM] | ?
Cc1ccc(OCc2cc(=O)n3cc(C)sc3n2)c(C)c1 | – | -100.6 | – | · | –
O=C1CCC(C(=O)OCC(=O)Nc2cc(Cl)ccc2F)=NN1 | – | – | – | – | –
CN1C2CCC1C(C(=O)Oc1ccccc1)C(c1ccc(Cl)cc1)C2 (configuration not stated) | · | -76.7 | · | · | ·
CCNc1nc(NCC)nc(N(C#N)CCOc2ccccc2)n1 | – | – | – | – | –
N=c1c(C(=O)NCC2CCCO2)cc2c(=O)n3ccccc3nc2n1Cc1ccccc1Cl (configuration not stated) | ? | -101.4 | 11.2µM | ? | –
CCCSC(=S)c1c(C)[nH]n(-c2ccccc2)c1=O | ? | -79.0 | ? | ? | –
COC(=O)c1ccc(Cn2nc(C)cc2C)cc1 | – | – | – | – | –
COc1ccc(C2NC(=O)N(C)C3=C2C(=O)N(c2cccc(C(=O)O)c2)C3)cc1 (configuration not stated) | – | – | ? | · | –
OC1COCOC1C(O)C1OCOCC1O (configuration not stated) | – | – | – | – | –
O=C(COCc1cc(-c2ccco2)on1)Nc1cccc(O)c1 | – | – | · | · | –
COc1ccc(-c2nnc3n(CCc4ccccc4)c(=O)c4ccccc4n23)c(OC)c1 | ? | – | 10µM | – | 28µM
CC(=O)c1ccc(NC(=O)c2cn(C)c(=O)c3ccccc23)cc1 | – | – | – | · | –
O=C(O)c1ccc(N/N=C/c2cc(Br)cs2)cc1 | ? | – | 5µM | – | –
CSc1ccccc1OCc1cc(C(=O)NC(C)c2cnn(C)c2)no1 (configuration not stated) | – | – | – | – | –
O=C(NCCCCc1ccccc1)c1nn(-c2ccccc2F)nc1CO | – | – | – | · | –
O=C(Cn1cc(C(=O)c2cccs2)c2ccccc21)Nc1ccc(Br)cc1 | – | – | – | · | –
O=C(Oc1c(-c2ccccc2)c(=O)n2c3c(cccc13)CC2)c1cccc([N+](=O)[O-])c1 | – | -72 | ? | – | –
CN1CCN(CC(C)(C)NS(=O)(=O)c2ccccc2)CC1 | – | -61 | – | – | –
COC(=O)C(CN)c1c[nH]c2ccc(OC)cc12 (configuration not stated) | · | · | · | · | –
C/C(=N\NC(=O)c1cc2c(s1)CCC(C)C2)c1ccncc1 (configuration not stated) | – | ? | ? | 25.1µM | –
SMILES | Lassa entry inh | HCMV antiviral | MARV entry inh | HCV inhibitor | FMDV inh
CCCC(=O)NC1CC(=O)N(c2ccc3c(c2)OCCO3)C1 (configuration not stated) | – | – | · | · | –
COc1cc(OC)cc(C(=O)NC(=S)Nc2nc(-c3cc4ccccc4o3)cs2)c1 | · | – | · | – | –
CC(=O)NCCNC(=O)c1nnc2n1CCN(C(=O)COc1ccccc1)C2 | · | – | · | · | ·
CCOC(=O)N/N=C1\C[C@@H](O)[C@@H](O)[C@@H]2[C@@H]3C(=O)N(Cc4ccc5c(c4)OCO5)C(=O)[C@@H]3CC[C@@H]12 | · | · | – | · | ·
COc1ccc(-c2nc(CCNS(=O)(=O)c3ccc4c(c3)OCCO4)cs2)cc1 | · | – | · | 11µM | –
O=C(CC1CS(=O)(=O)CC1CC(=O)Nc1ccc2c(c1)OCCO2)Nc1ccc2c(c1)OCCO2 (configuration not stated) | · | -81 | · | – | ?
CC1CCN(C(=O)c2ccc(S(=O)(=O)Cc3cccc(F)c3)c([N+](=O)[O-])c2)CC1 | – | -84 | ? | – | ?
COc1cccc(NC(=O)CSc2nc3ccccc3nc2N2CCOCC2)c1 | 7.08µM | ? | ? | ? | –
COc1cc(NC(=O)CNS(=O)(=O)c2cccs2)cc(OC)c1OC | – | – | · | · | –

Compound activity from PubChem BioAssay.
